# Measured values as given in PubChem BioAssay.
# Active and inactive are the calls of the source.
# Assays:
# [1] = molecular target: Albumin (Bos taurus) (UniProt P02769); assay: compounds binding labelled BSA control protein – biochemical, small-molecule microarray, Alexa647 label, 635/667 nm fluorescence, artefact control for SMM control protein annotation, profiling panel (AID 1118); settings: BSA-A647 binding, fluorescence 635 nm, higher = more signal;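 note: score merges 667 nm emission intensity and signal-to-noise per printed compound spot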
# [2] = probe aXIP binding to arrayed compounds – biochemical, NeuroSMM set, 635/667 nm fluorescence, primary screen (AID 1119); settings: small-molecule microarray, higher = more signal, called active from +8 up or from −8 down;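 note: probe is the protein aXip251-270 applied at 1 µg/mL to compound-printed slides; binding of probe to printed compounds measured as 667 nm fluorescence plus signal to noise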
# [3] = probe aNOTCH3 binding on compound microarray – biochemical, small-molecule microarray, 635/667 nm fluorescence, primary screen (AID 1120); settings: higher = more signal;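 note: probe is a biotin-tagged antibody raised against NOTCH3 rather than NOTCH3 protein; score merges spot fluorescence near 667 nm with spot signal to noise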
# [4] = probe aNOTCH2 binding on compound microarray – biochemical, small-molecule microarray, 635/667 nm fluorescence, primary screen (AID 1121); settings: higher = more signal;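 note: score merges feature fluorescence read at 667 nm with its signal to noise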
# [5] = molecular target: Carbonic anhydrase 2 (Homo sapiens) (UniProt P00918); assay: compounds binding carbonic anhydrase 2 – biochemical, small-molecule microarray, Alexa647-labelled CAII, profiling panel (AID 1122); settings: CAII-A647 binding fluorescence, higher = more signal
# [6] = COS7 lysate on small-molecule microarray, probe aHis, 635 nm (AID 1123); settings: COS7 cell lysate, fluorescence, higher = more signal;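 note: z-score combines 667nm fluorescence intensity with signal-to-noise per printed compound spot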
# [7] = probe aLAP1 signal on lysate-treated microarray – cell lysate, small-molecule microarray, COS7 lysate, primary screen (AID 1124); settings: probe aLAP1, fluorescence, higher = more signal;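 note: lysate comes from COS7 cells expressing LAP1 and is applied at 0.3 µg/mL; score merges spot fluorescence near 667 nm with signal-to-noise over triplicate slides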
# [8] = test system: Sam68 (KHDRBS1); assay: compounds binding KHDRBS1 protein – biochemical, small-molecule microarray, 635 nm fluorescence, primary screen (AID 1125); settings: higher = more signal;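 note: score merges 667 nm channel intensity with signal to noise over triplicate slides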
# [9] = test system: Chordin-like protein 2 (CHRDL2); assay: compounds binding chordin-like 2 – biochemical, small-molecule microarray, 635 nm fluorescence, primary screen (AID 1126); settings: fluorescence 635 nm, higher = more signal;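 note: printed compound slides probed with Chrdl2 protein at 4 µg/mL for 1 h at 4 C; score merges 667 nm emission intensity with signal to noise over three replicate slides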
# [10] = molecular target: Concanavalin-A (Canavalia ensiformis) (UniProt P02866); assay: compounds binding concanavalin A lectin – biochemical, small-molecule microarray, Alexa647 label, 635 nm, artefact control for SMM control protein annotation, primary screen (AID 1127); settings: ConA-A647 binding fluorescence, higher = more signal;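 note: z combines 667 nm emission intensity with signal-to-noise across three replicate slides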
# [11] = compounds binding Alexa647 anti-His antibody – biochemical, small-molecule microarray, 635 nm fluorescence, artefact control for SMM control protein annotation, primary screen (AID 1128); settings: higher = more signal;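 note: score merges feature fluorescence with signal-to-noise for each printed compound spot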
# [12] = test system: Human papillomavirus type 1a E7 protein (residues 1-88); assay: HPV1a E7 small-molecule binders, primary screen, biochemical, small-molecule microarray, residues 1-88, 635 nm (AID 1129); settings: small-molecule microarray binding, fluorescence 635 nm; higher = more signal
# [13] = molecular target: Focal adhesion kinase 1 (Homo sapiens) (UniProt Q05397); assay: PTK2 protein binding on printed compound slides – biochemical, small-molecule microarray, 635/667 nm fluorescence, BSA, DTT, primary screen (AID 1130); settings: 635 nm fluorescence, higher = more signal;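 note: composite of spot emission at 667 nm and signal to noise over triplicate slides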
# [14] = test system: Fibrinogen (Alexa647-labelled); assay: Alexa647-fibrinogen binding to printed small molecules – biochemical, small-molecule microarray, 635/667 nm fluorescence, artefact control for SMM control-protein annotation, profiling panel (AID 1131); settings: fibrinogen-A647 binding fluorescence, higher = more signal;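 note: z-score merges 667 nm fluorescence with per-spot signal-to-noise over triplicate slides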
# [15] = molecular target: Follistatin (Homo sapiens) (UniProt P19883); assay: FST protein binding to printed compounds – biochemical, small-molecule microarray, 635/667 nm fluorescence, primary screen (AID 1132); settings: 635 nm fluorescence, higher = more signal
# [16] = molecular target: Fibroblast growth factor 2 (Homo sapiens) (UniProt P09038); assay: basic fibroblast growth factor binding to printed compounds – biochemical, small-molecule microarray, 635/667 nm fluorescence, primary screen (AID 1133); settings: FGF2, fluorescence 635/667, higher = more signal
# [17] = JC-1 mitochondrial potential readout, lung cancer cells – cell-based, A549, JC-1 fluorescence, basal, 24 h, 100 nL, profiling panel (AID 1138); settings: higher = more signal;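 note: A549 lung adenocarcinoma cells under basal conditions with no added stimulus; test concentration not given here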
# [18] = test system: Lefty1; assay: Lefty1 protein binding to printed compounds – biochemical, small-molecule microarray, 635/667 nm fluorescence, primary screen (AID 1139); settings: fluorescence 635/667, higher = more signal
# [19] = test system: wheat germ agglutinin (Triticum aestivum), Alexa647-labelled; assay: Alexa647-WGA lectin binding to printed small molecules – biochemical, small-molecule microarray, 635/667 nm fluorescence, artefact control for SMM control-protein annotation, profiling panel (AID 1140); settings: WGA-A647 binding, 635 nm fluorescence, higher = more signal;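 note: score merges 667 nm feature emission with signal to noise over triplicate slides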
# [20] = molecular target: Luciferin 4-monooxygenase (Photinus pyralis) (UniProt P08659); assay: inhibition of purified Photinus pyralis luciferase – biochemical, luminescence, purified enzyme, 2006 set, primary screen (AID 1141); settings: purified firefly luciferase, SteadyGlo luminescence, 30 min; higher = more signal, called active from +8 up or from −8 down;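 note: cell-free assay with purified firefly luciferase at 100 ng per well in PBS; test concentration not given here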
# Sequence of Luciferin 4-monooxygenase (Photinus pyralis) (P08659 whole entry, looked up): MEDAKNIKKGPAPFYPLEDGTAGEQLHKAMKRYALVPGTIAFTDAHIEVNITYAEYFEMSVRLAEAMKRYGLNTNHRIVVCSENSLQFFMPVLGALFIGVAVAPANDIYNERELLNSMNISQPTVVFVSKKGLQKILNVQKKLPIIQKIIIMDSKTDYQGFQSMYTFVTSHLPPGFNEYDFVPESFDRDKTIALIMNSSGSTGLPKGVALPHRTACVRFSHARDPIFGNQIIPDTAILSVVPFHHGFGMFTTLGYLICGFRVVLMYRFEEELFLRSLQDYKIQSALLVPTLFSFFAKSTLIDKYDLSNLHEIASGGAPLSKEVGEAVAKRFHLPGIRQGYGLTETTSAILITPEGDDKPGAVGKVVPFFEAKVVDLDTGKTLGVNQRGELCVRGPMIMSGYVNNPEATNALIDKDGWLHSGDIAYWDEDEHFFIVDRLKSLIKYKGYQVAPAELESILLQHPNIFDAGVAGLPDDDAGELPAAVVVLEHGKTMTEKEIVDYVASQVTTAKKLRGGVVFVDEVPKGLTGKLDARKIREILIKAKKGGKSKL
# Sequence of Focal adhesion kinase 1 (Homo sapiens) (Q05397 whole entry, looked up): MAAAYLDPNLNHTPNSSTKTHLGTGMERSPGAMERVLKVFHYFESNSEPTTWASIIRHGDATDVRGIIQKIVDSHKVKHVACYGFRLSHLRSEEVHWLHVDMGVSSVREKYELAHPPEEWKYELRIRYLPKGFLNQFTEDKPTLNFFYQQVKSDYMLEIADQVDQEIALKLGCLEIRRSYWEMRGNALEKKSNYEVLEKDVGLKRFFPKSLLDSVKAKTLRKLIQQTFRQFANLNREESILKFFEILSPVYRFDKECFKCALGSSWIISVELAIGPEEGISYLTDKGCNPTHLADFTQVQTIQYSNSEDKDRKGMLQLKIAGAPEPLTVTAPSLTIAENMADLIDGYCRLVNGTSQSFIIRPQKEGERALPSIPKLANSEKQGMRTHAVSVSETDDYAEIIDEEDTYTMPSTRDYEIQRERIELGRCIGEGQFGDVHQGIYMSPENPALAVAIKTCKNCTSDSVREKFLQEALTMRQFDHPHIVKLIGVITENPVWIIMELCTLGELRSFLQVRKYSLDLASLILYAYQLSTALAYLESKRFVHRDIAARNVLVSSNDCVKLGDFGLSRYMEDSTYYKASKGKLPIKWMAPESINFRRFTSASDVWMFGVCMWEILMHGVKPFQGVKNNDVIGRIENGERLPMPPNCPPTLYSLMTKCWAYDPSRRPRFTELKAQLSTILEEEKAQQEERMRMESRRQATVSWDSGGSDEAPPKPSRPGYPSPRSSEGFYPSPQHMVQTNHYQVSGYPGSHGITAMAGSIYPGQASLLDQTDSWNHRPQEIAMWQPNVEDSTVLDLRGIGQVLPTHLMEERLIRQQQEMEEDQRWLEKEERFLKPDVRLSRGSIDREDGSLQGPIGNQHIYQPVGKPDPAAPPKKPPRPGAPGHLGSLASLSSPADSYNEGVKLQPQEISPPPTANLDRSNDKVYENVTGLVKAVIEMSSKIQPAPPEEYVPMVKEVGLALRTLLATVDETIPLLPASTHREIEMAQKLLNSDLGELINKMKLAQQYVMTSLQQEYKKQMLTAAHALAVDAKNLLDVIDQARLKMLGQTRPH
# Sequence of Fibroblast growth factor 2 (Homo sapiens) (P09038 whole entry, looked up): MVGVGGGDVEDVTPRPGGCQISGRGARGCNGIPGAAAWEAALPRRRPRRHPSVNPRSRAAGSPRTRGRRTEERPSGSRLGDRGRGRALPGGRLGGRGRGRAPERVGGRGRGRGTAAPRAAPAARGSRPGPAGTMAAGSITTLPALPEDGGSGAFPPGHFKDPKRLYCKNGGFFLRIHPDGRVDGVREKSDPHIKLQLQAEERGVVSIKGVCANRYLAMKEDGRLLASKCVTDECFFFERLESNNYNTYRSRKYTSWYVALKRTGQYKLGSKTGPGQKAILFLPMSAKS
# Sequence of Concanavalin-A (Canavalia ensiformis) (P02866 whole entry, looked up): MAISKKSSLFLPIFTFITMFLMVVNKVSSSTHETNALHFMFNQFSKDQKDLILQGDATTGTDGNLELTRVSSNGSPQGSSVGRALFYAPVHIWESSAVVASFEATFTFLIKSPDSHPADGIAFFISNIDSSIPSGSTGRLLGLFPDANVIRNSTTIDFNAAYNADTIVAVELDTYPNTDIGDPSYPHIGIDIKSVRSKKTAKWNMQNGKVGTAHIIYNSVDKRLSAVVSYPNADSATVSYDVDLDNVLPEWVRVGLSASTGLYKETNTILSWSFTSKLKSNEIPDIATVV
# Sequence of Albumin (Bos taurus) (P02769 whole entry, looked up): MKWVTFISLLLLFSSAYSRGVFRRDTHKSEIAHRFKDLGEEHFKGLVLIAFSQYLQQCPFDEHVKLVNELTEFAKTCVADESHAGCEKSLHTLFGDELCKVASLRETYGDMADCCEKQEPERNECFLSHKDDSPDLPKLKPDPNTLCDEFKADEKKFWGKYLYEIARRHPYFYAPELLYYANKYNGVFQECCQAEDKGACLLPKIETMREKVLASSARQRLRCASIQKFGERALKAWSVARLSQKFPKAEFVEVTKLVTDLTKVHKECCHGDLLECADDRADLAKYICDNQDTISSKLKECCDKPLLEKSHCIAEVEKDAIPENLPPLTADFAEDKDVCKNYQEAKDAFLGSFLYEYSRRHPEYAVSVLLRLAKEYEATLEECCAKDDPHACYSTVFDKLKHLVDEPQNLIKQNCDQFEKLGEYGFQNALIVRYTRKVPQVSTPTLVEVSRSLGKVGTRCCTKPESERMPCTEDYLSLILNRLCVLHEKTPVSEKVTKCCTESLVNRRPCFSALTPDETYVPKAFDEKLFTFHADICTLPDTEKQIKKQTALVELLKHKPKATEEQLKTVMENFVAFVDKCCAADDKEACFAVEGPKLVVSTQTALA
# Sequence of Follistatin (Homo sapiens) (P19883 whole entry, looked up): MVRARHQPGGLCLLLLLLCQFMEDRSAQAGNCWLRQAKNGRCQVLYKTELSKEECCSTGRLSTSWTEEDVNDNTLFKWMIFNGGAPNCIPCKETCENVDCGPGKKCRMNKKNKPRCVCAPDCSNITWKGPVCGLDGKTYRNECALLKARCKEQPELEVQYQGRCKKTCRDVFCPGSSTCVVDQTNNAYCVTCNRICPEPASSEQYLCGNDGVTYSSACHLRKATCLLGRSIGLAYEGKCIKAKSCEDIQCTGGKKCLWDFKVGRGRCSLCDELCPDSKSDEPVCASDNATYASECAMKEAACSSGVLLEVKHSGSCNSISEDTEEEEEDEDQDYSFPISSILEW
SMILES,composite z-score [1],composite Z-score [2],composite z-score [3],composite z-score [4],composite z-score [5],composite z-score [6],composite z-score [7],composite z-score [8],composite z-score [9],composite z-score [10],composite z-score [11],composite z-score [12],composite z-score [13],composite z-score [14],composite z-score [15],composite z-score [16],z-score [17],composite z-score [18],composite z-score [19],z-score [20]
O=C1OCCC=C[C@H]2OC34C=CCN(c5ccc6ccccc6c5)C(=O)[C@H]3N(CCO)C(=O)[C@@H]4C12 (stereo not given in full),-0.594,0.465 (inactive),-0.571,-0.445,0.368,-0.237,-0.162,-0.362,-0.976,-0.403,-0.75,-0.803,-0.101,-0.318,-0.129,-0.909,-0.522,-0.472,-0.117,-0.207 (inactive)
COc1ccc(NN2C(C(O)c3ccc(I)cc3)C=CC3C(=O)N(C4CCCCC4)C(=O)C32)cc1 (stereo not given),0.843,0.84 (inactive),0.394,-0.075,0.444,1.53,0.444,1.32,-0.195,1.1,0.698,1.23,-0.0558,0.951,1.3,0.366,0.119,0.946,1.22,1.29 (inactive)
CCCCCC1=C2CNC(Cc3ccccc3)(C(=O)OC)C=C2C(C)C1=O (stereo not given),0.638,0.881 (inactive),0.183,0.0878,0.648,2.17,0.984,-0.49,-1.52,-0.86,1.01,0.515,0.563,0.837,-0.216,-0.871,1.04,-0.849,0.0953,0.423 (inactive)
C=CC[C@]1(C(=O)NCC(O)CO)COC(c2ccc(OCCCO)cc2)=N1 (stereo not given in full),-0.506,-0.181 (inactive),0.0897,-0.0209,0.674,1.56,0.553,-0.174,-0.582,-1.45,-0.493,0.57,-0.0726,-1.36,0.821,1.01,-0.565,-0.513,-0.326,0.0208 (inactive)
[N-]=[N+]=Nc1ccccc1C[C@@]1(C(=O)NCc2ccccc2)N=C(c2ccc(OCCCO)cc2)O[C@@H]1c1ccccc1N=[N+]=[N-],0.913,0.605 (inactive),0.467,-0.0211,0.398,1.99,-0.136,1.14,-0.656,1.12,1.27,1.17,0.268,0.664,1.32,0.32,0.197,-0.0327,1.03,-2.56 (inactive)
CCOC(=O)C[C@H]1[C@H](OC(=O)Cc2ccc3c(c2)OCO3)[C@@H](NC(=O)Cc2ccc(OC)cc2)c2cc(OCCCO)ccc2N1C(=O)Cc1ccc(OC)cc1,0.635,0.472 (inactive),-0.143,-0.172,0.263,0.428,0.0995,0.323,-0.0366,-0.117,0.247,0.173,-0.113,0.239,-0.147,-0.0689,1.39,0.0681,-0.002,-0.127 (inactive)
COCCOC(=O)N1C(=O)[C@@]2(c3cc(C#CCC(C(=O)OC)C(=O)OC)ccc31)[C@H](c1ccc(O)cc1)N1[C@H](c3ccccc3)[C@H](c3ccccc3)OC(=O)[C@H]1[C@@H]2C(=O)Nc1nc2ccccc2s1,0.703,0.179 (inactive),0.146,-0.126,0.342,1.17,0.447,1.3,0.627,1.15,1.15,1.21,2.02,0.954,1.42,1.54,-2.1,1.44,0.968,-0.344 (inactive)
CN1C(=O)C2C(C3CC3)C=C3CN(Cc4cccc(Cl)c4)[C@@H]([C@@H](O)Cc4ccccc4)C3C2C1=O (stereo not given in full),0.363,0.996 (inactive),0.147,-0.104,0.225,1.17,-0.0531,1.3,0.231,1.06,0.162,1.18,1.09,0.862,0.662,0.845,1.35,1.45,0.344,-0.785 (inactive)
CC(C)NC(=O)[C@@]1(c2ccc([N+](=O)[O-])cc2)CC(=O)N(CC23CC4CC(CC(C4)C2)C3)[C@@H]1c1ccc(CO)cc1,0.0436,0.655 (inactive),1.07,0.427,0.195,2.79,0.885,1.29,1.21,1.12,0.999,1.18,0.601,0.948,1.35,1.55,-0.237,1.51,0.738,0.346 (inactive)
C=C1C(=O)C=C2CN(C(=O)c3ccccc3)[C@@](Cc3ccc(OC)cc3)(C(=O)OC)[C@@H]12,1.07,0.579 (inactive),0.711,0.11,0.523,3.32,0.471,1.3,-0.639,1.14,1.07,1.26,0.408,1.02,1.29,-0.0686,-0.322,0.381,1.13,3.22 (inactive)
